Measurements: PubChem BioAssay
Calls of active or inactive are those of the source.

Tests used:
[1] = small molecules captured by biotinylated probe aFSTL3 – biochemical, small-molecule microarray, fluorescence 635/667, stem cell growth factor project, primary screen (AID 1064); settings: higher = more signal;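 note: measures binding of the biotinylated anti-FSTL3 antibody to printed compounds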
[2] = binders from COS7 lysate, DM2A8 probe, primary screen, torsin A project, cell lysate, small-molecule microarray, fluorescence 635/667 (AID 1065); settings: higher = more signal, COS7 lysate expressing mutant human TOR1A
[3] = small molecules captured by biotinylated probe aFGF2 – biochemical, small-molecule microarray, fluorescence 635/667, stem cell growth factor project, primary screen (AID 1067); settings: higher = more signal;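 note: measures binding of biotinylated aFGF2 protein to printed compounds on slides; z-score merges feature fluorescence and signal-to-noise across triplicate slides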
[4] = small molecules captured by biotinylated probe aFGF10 – biochemical, small-molecule microarray, fluorescence 635/667, stem cell growth factor project, primary screen (AID 1071); settings: higher = more signal;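 note: score merges 667 nm spot intensity and signal to noise from triplicate slides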
[5] = molecular target: Neurogenic locus notch homolog protein 2 (Homo sapiens) (UniProt Q04721); assay: small molecules binding Notch2 protein – biochemical, small-molecule microarray, 635 nm fluorescence, stem cell growth factors, primary screen (AID 1073); settings: higher = more signal
Chain of Neurogenic locus notch homolog protein 2 (Homo sapiens) (Q04721 whole entry, looked up, canonical isoform): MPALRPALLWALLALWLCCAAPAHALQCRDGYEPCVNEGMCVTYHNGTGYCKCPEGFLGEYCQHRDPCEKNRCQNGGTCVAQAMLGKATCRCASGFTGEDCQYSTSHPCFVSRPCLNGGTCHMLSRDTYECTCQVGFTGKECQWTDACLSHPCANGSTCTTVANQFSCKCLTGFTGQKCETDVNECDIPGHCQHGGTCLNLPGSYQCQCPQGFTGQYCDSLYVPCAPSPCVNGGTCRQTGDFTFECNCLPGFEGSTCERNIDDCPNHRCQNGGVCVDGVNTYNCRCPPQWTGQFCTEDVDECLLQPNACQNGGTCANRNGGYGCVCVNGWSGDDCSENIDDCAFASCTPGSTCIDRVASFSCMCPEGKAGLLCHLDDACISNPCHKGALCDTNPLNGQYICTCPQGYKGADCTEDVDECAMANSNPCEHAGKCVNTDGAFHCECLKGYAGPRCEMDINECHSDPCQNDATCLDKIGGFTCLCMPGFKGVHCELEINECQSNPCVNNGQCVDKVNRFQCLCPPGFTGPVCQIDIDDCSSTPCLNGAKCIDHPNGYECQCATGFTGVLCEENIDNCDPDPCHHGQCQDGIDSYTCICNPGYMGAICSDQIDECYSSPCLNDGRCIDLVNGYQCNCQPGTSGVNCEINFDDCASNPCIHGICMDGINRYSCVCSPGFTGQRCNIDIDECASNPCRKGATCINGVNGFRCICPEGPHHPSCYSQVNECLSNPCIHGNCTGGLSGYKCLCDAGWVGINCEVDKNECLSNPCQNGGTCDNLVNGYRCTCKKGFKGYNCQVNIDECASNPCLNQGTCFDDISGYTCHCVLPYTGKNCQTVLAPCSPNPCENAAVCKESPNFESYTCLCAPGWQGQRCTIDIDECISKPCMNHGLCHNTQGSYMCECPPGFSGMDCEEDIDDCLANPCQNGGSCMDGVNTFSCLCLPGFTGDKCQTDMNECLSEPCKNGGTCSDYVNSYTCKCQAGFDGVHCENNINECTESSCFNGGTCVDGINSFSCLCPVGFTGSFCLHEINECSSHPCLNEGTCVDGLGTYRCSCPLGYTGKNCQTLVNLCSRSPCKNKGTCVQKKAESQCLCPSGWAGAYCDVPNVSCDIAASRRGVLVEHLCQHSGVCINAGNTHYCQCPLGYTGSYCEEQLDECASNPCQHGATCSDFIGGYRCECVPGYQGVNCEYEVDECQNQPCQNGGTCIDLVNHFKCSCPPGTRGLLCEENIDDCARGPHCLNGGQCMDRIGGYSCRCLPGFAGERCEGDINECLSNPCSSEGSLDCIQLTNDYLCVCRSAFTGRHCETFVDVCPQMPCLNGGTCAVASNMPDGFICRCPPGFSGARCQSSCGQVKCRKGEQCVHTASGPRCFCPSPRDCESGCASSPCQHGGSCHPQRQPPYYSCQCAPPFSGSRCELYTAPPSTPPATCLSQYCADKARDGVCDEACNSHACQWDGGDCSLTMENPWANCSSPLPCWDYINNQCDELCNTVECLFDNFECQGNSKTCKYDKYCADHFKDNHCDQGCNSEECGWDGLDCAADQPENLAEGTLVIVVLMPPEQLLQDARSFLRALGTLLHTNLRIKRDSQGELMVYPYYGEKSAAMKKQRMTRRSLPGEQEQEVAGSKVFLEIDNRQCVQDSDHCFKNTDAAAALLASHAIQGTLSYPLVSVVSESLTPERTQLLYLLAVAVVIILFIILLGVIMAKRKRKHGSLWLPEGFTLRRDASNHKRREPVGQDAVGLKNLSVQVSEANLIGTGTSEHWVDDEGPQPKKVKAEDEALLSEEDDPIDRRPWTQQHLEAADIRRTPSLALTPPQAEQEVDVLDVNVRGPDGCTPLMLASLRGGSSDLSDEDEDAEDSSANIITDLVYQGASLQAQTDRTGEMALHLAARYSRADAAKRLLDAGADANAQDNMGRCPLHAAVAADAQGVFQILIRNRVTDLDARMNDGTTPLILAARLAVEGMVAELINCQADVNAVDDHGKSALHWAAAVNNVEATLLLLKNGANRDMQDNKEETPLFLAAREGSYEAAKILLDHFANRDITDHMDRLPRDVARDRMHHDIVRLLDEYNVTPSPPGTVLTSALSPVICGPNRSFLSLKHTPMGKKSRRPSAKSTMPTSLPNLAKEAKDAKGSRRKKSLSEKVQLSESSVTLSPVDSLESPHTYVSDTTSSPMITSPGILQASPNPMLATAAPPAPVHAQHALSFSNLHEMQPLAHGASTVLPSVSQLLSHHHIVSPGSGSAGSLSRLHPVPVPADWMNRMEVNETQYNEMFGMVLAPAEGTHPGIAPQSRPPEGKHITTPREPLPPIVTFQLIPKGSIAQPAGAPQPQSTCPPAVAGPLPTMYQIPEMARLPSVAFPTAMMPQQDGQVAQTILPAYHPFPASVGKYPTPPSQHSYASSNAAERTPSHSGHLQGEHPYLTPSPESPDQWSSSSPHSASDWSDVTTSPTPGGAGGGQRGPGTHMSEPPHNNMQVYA

[6] = molecular target: Pro-neuregulin-1, membrane-bound isoform (Homo sapiens) (UniProt Q02297); assay: small molecules binding neuregulin-1 protein – biochemical, small-molecule microarray, fluorescence 635/667, psychiatric disease protein project, primary screen (AID 1075); settings: NRG1 binding, 635 nm fluorescence, higher = more signal;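 note: score combines 667 nm spot fluorescence with signal to noise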
[7] = tested on: Neuregulin-1 EGF-like domain; assay: small molecules binding NRG1 EGF domain – biochemical, small-molecule microarray, 635 nm fluorescence, primary screen (AID 1081); settings: higher = more signal;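 note: binding of the protein to compounds printed on small-molecule microarray slides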
[8] = FRG1 expression reporter modulators in myotubes – cell-based, C2C12 myotubes, firefly/Renilla luciferase, luminescence, FRG1 inhibition for FSHD, primary screen (AID 1084); settings: FRG1 promoter luciferase, higher = more signal, called active from +8 up or from −8 down
[9] = small molecules captured by biotinylated probe aFST – biochemical, small-molecule microarray, fluorescence 635/667, stem cell growth factor project, primary screen (AID 1086); settings: higher = more signal;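 note: score merges 667 nm fluorescence with signal-to-noise of each printed compound spot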
[10] = binders of probe aHhip on microarray, primary screen, stem cell growth factor project, biochemical, small-molecule microarray, fluorescence 635/667 (AID 1087); settings: higher = more signal;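 note: score merges spot fluorescence at 667nm with spot signal to noise ratio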
[11] = tested on: PRMT1 (protein arginine N-methyltransferase 1); assay: small molecules binding arginine methyltransferase PRMT1 – biochemical, small-molecule microarray, 635 nm fluorescence, primary screen (AID 1088); settings: higher = more signal;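 note: binding of Prmt1 protein to compounds spotted on small-molecule microarray slides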
[12] = growth effects on S. cerevisiae YJM789 – YJM789 clinical isolate, OD600, 24 h, basal, primary screen (AID 1089); settings: higher = more signal, called active from +8 up or from −8 down;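 note: growth of clinical yeast isolate S. cerevisiae YJM 789 seeded 1000 cells per well; test concentration not given here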
[13] = S. pombe growth modifiers, basal conditions – strain 972, OD600, 24 h, no modulator, primary screen (AID 1090);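 note: basal condition with compound alone and no growth modifier present; test concentration not given here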; settings: S. pombe 972 growth, higher = more signal, called active from +8 up or from −8 down
[14] = budding yeast growth modifiers under rapamycin – strain BY4716, OD600, 96 h, primary screen (AID 1091); note: test concentration not given here; settings: S. cerevisiae BY4716 + rapamycin, higher = more signal, called active from +8 up or from −8 down
[15] = molecular target: Torsin-1A-interacting protein 2 (Homo sapiens) (UniProt Q8NFQ8); assay: small molecules binding lysate-expressed LULL1 – cell lysate, human LULL1 lysate, 635/667 nm fluorescence, primary screen (AID 1092); settings: small-molecule microarray, hLULL1 lysate binding, 635 nm fluorescence; higher = more signal;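 note: probe is lysate of COS7 cells overexpressing human LULL1; score merges per-feature 667 nm fluorescence with signal-to-noise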
[16] = optical density change of DRC41 E. coli – strain DRC41, OD650, 24 h, E. coli filamentation project, primary screen (AID 1093);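 note: MC1000 strain lacking acrAB efflux and sulA so SOS filamentation is blocked; test concentration not given here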; settings: E. coli DRC41 growth, higher = more signal, called active from +8 up or from −8 down
[17] = probe aLefty2 binding to arrayed compounds – biochemical, biotinylated probe, 635/667 nm fluorescence, primary screen (AID 1094); settings: small-molecule microarray, higher = more signal;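 note: score merges spot fluorescence near 667 nm with spot signal-to-noise ratio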
[18] = tested on: Noggin (protein binding on small-molecule microarray); assay: small molecules binding Noggin protein – biochemical, 635/667 nm fluorescence, primary screen (AID 1095); settings: 635 nm fluorescence, higher = more signal;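 note: score merges 667 nm feature fluorescence with signal to noise over triplicate slides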
[19] = molecular target: Neurogenic locus notch homolog protein 3 (Homo sapiens) (UniProt Q9UM47); assay: small molecules binding NOTCH3 protein – biochemical, 635/667 nm fluorescence, primary screen (AID 1096); settings: small-molecule microarray, 635 nm fluorescence, higher = more signal
Chain of Neurogenic locus notch homolog protein 3 (Homo sapiens) (Q9UM47 whole entry, looked up): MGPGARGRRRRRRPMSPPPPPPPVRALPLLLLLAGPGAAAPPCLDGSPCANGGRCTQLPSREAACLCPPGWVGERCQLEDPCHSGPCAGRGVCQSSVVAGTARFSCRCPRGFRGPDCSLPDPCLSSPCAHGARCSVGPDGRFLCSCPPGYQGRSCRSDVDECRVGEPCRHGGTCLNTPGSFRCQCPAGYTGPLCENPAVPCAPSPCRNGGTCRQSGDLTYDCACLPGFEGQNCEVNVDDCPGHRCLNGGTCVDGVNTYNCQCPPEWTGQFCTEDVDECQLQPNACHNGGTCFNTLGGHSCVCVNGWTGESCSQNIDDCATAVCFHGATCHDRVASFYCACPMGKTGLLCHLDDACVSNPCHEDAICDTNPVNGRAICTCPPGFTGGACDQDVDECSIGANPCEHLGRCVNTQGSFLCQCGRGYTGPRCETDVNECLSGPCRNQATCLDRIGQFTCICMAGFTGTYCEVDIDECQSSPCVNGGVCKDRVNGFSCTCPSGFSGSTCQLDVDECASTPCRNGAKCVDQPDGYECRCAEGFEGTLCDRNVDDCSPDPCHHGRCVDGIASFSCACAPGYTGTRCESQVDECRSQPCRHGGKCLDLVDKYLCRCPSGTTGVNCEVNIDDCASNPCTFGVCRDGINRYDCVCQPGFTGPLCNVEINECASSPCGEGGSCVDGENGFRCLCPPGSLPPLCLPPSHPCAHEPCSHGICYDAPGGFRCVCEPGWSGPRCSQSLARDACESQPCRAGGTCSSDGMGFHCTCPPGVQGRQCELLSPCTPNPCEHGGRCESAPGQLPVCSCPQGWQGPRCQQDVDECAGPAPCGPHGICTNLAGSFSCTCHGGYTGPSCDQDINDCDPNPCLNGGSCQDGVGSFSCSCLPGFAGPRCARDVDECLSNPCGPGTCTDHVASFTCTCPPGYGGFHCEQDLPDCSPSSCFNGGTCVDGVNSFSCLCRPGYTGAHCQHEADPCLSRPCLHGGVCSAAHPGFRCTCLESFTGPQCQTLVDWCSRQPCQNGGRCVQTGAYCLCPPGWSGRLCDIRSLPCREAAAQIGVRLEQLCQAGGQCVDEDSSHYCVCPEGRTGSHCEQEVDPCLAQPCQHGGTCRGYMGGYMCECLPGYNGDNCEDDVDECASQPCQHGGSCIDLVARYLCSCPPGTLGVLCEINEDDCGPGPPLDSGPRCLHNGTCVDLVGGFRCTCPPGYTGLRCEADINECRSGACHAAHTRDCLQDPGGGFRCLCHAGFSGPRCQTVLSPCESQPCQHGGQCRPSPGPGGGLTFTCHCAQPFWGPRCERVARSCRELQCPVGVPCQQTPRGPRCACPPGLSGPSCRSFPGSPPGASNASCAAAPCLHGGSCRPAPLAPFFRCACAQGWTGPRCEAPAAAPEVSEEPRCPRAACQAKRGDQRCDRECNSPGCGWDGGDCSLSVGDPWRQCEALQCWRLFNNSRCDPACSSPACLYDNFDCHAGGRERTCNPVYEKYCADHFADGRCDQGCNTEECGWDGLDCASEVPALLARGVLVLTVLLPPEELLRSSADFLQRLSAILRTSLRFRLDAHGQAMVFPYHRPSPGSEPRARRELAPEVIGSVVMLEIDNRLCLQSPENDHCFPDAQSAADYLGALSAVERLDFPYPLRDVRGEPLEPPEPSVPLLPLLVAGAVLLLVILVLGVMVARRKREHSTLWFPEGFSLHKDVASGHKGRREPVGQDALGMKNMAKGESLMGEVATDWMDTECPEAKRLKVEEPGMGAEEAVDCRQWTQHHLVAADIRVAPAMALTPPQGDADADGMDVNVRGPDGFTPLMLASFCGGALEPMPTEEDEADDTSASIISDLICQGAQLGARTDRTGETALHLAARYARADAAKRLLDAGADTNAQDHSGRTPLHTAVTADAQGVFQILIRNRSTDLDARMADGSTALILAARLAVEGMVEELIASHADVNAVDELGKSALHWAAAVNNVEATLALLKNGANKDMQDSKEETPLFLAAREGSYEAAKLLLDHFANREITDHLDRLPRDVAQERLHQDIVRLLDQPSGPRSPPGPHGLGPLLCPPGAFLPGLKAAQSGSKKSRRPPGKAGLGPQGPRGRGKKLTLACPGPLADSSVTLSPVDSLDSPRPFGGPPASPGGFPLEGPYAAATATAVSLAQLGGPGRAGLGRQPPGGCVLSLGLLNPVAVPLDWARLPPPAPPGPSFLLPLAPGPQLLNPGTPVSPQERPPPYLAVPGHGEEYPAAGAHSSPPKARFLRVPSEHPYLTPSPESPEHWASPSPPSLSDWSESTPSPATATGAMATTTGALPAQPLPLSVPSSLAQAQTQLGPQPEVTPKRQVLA

[20] = probe aEGFR binding to arrayed compounds – biochemical, biotinylated probe, 635/667 nm fluorescence, primary screen (AID 1097); settings: small-molecule microarray, higher = more signal;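 note: probe is a biotinylated anti-EGFR antibody binding compounds printed on slides; score combines fluorescence near 667 nm and signal to noise of each spot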

## CC(CCN1CCCCc2nc(C)c(C)cc21)=NO[C@@H](C)c1cc(-c2c(C)cc(C)cc2C)no1
[1]
  composite z-score: -0.0105
[2]
  composite z-score: -0.454
[3]
  composite z-score: -0.232
[4]
  composite z-score: -0.33
[5]
  composite z-score: -1.93
[6]
  composite z-score: 0.0782
[7]
  composite z-score: -0.246
[8]
  z-score: -1.49 (inactive)
[9]
  composite z-score: -0.689
[10]
  composite z-score: -0.134
[11]
  composite z-score: 0.0804
[12]
  z-score: -1.73 (inactive)
[13]
  z-score: -10.2 (active)
[14]
  z-score: -0.199 (inactive)
[15]
  composite z-score: -0.745
[16]
  z-score: 0.486 (inactive)
[17]
  composite z-score: -0.126
[18]
  composite z-score: -0.0547
[19]
  composite z-score: -1.55
[20]
  composite z-score: -0.343

## COc1ccc(COC(=O)NN=C2C[C@@H](O)[C@@H](O)[C@@H]3[C@@H]4C(=O)N([C@@H](C)c5ccccc5)C(=O)[C@@H]4CC[C@H]23)cc1
[1]
  composite z-score: 1.87
[2]
  composite z-score: 0.287
[3]
  composite z-score: -0.0614
[4]
  composite z-score: -0.129
[5]
  composite z-score: -0.249
[6]
  composite z-score: -0.413
[7]
  composite z-score: -0.592
[8]
  z-score: -0.797 (inactive)
[9]
  composite z-score: 0.951
[10]
  composite z-score: -0.226
[11]
  composite z-score: -0.517
[12]
  z-score: -0.21 (inactive)
[13]
  z-score: -0.0145 (inactive)
[14]
  z-score: -0.556 (inactive)
[15]
  composite z-score: 0.621
[16]
  z-score: 0.92 (inactive)
[17]
  composite z-score: 0.484
[18]
  composite z-score: -0.245
[19]
  composite z-score: -0.184
[20]
  composite z-score: -0.137

## O=C1C=C[C@@H](O)[C@@H]2[C@@H]3C(=O)N(c4cccc(Oc5ccccc5)c4)C(=O)[C@@H]3CC[C@@H]12
[1]
  composite z-score: -0.575
[2]
  composite z-score: -0.285
[3]
  composite z-score: -0.0527
[4]
  composite z-score: -0.102
[5]
  composite z-score: 0.493
[6]
  composite z-score: -0.04
[7]
  composite z-score: 0.588
[8]
  z-score: 0.485 (inactive)
[9]
  composite z-score: 0.241
[10]
  composite z-score: -0.274
[11]
  composite z-score: 0.491
[12]
  z-score: 0.162 (inactive)
[13]
  z-score: -0.753 (inactive)
[14]
  z-score: -0.0875 (inactive)
[15]
  composite z-score: 0.36
[16]
  z-score: 0.533 (inactive)
[17]
  composite z-score: -0.204
[18]
  composite z-score: 0.403
[19]
  composite z-score: 0.477
[20]
  composite z-score: 0.0443

## CO[C@H]1C[C@@H]2C[C@H](O)CC(CC(=O)O[C@@H](C=CCC(C)C)C[C@@H]3CC[C@H](C)[C@@H](C1)O3)O2
[1]
  composite z-score: -0.479
[2]
  composite z-score: 0.613
[3]
  composite z-score: -0.0442
[4]
  composite z-score: 0.365
[5]
  composite z-score: 1.03
[6]
  composite z-score: -0.33
[7]
  composite z-score: 0.661
[8]
  z-score: 0.0521 (inactive)
[9]
  composite z-score: 0.36
[10]
  composite z-score: -0.226
[11]
  composite z-score: 1.54
[12]
  z-score: -0.124 (inactive)
[13]
  z-score: -0.425 (inactive)
[14]
  z-score: -0.414 (inactive)
[15]
  composite z-score: 1.82
[16]
  z-score: 0.128 (inactive)
[17]
  composite z-score: -0.158
[18]
  composite z-score: 0.506
[19]
  composite z-score: 1.06
[20]
  composite z-score: -0.0458

## C=CC[C@@H]1C=C[C@H](ON=C(C)CCN2CCCCc3nc(C)c(C)cc32)[C@@H](CO)O1
[1]
  composite z-score: 0.407
[2]
  composite z-score: 1.57
[3]
  composite z-score: -0.0704
[4]
  composite z-score: 0.129
[5]
  composite z-score: 0.145
[6]
  composite z-score: 0.37
[7]
  composite z-score: 0.899
[8]
  z-score: 0.389 (inactive)
[9]
  composite z-score: 0.238
[10]
  composite z-score: 0.0053
[11]
  composite z-score: 1.47
[12]
  z-score: -1.19 (inactive)
[13]
  z-score: 0.805 (inactive)
[14]
  z-score: -0.508 (inactive)
[15]
  composite z-score: 1.77
[16]
  z-score: -0.0376 (inactive)
[17]
  composite z-score: -0.0769
[18]
  composite z-score: 1.21
[19]
  composite z-score: 0.67
[20]
  composite z-score: 0.044

## CC(C)(C)N1C(=O)[C@H]2[C@H]3[C@H](O)[C@H](O)CC(=NOC[C@@H](O)COCc4ccco4)[C@@H]3CC[C@H]2C1=O
[1]
  composite z-score: 0.812
[2]
  composite z-score: 0.152
[3]
  composite z-score: -0.0193
[4]
  composite z-score: 0.112
[5]
  composite z-score: 0.0503
[6]
  composite z-score: -0.0263
[7]
  composite z-score: -0.214
[8]
  z-score: 0.528 (inactive)
[9]
  composite z-score: -0.0115
[10]
  composite z-score: -0.0994
[11]
  composite z-score: -0.424
[12]
  z-score: -0.0093 (inactive)
[13]
  z-score: 0.257 (inactive)
[14]
  z-score: 0.498 (inactive)
[15]
  composite z-score: -0.238
[16]
  z-score: 0.635 (inactive)
[17]
  composite z-score: 0.16
[18]
  composite z-score: 0.0106
[19]
  composite z-score: -0.589
[20]
  composite z-score: -0.141
